Assay outcomes (PubChem BioAssay)
An excerpt weighted towards active compounds, which were near 1.9% of everything screened.
BJeLR lethal – BJeLR cell viability loss. inhibition, % (test concentration not listed). 300,000 tested, 0.17% active. BJeLR (HRASV12) viability, CellTiter-Glo ATP luminescence, 48 h. AID 1554; in the data active means inhibition above about 50%; inconclusive means no clear call, values can overlap the other calls
RecA splice inh – Mtb RecA intein splicing inhibition | P9WHJ3 | cell-free RecA intein splicing, fluorescence | inhibition, % (no concentration beside the values) | 290,000 tested, 0.75% active; in the data active means inhibition above about 30%; inconclusive means no clear call, values can overlap the other calls
Target sequence (P9WHJ3 whole entry, looked up, canonical isoform): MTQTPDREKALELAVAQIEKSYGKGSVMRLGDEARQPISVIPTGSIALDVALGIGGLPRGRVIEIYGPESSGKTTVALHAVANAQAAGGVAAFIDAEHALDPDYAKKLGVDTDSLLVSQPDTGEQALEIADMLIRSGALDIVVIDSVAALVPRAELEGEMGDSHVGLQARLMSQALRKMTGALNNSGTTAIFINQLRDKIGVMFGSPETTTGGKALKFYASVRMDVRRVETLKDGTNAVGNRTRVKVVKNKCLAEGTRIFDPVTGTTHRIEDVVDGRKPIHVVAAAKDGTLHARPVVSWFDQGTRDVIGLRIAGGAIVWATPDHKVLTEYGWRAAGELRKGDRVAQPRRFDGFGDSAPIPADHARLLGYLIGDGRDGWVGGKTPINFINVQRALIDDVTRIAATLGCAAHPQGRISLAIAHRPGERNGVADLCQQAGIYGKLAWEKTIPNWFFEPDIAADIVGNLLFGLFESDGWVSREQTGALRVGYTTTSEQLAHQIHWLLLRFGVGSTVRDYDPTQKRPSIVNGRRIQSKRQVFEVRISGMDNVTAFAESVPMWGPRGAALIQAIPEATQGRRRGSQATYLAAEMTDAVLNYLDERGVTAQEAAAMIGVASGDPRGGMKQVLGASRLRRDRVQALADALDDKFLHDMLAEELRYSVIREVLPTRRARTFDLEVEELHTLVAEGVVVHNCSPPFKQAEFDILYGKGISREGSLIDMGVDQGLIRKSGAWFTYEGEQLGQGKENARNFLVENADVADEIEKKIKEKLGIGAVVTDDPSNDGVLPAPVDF
PfHsp40 rescue – compounds rescuing yeast from Plasmodium falciparum HSP40 toxicity. growth rescue, % at 12.5 µM. 340,000 tested, 0.68% active. S. cerevisiae expressing PfHsp40, growth rescue, ATP luminescence. AID 504582; in the data active means growth rescue above about 28%, passing the limit was not always enough; inconclusive means no clear call, values can overlap the other calls;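 further: yeast W303a lacking pdr1 and pdr3 grown in galactose medium; growth measured after three days at 30 °C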
PrP UTR inh – suppresses PrP 5' UTR mRNA reporter expression | 340,000 tested, 0.35% active | AID 488862 | cell-based PrP 5' UTR mRNA reporter, plate reader | inhibition, % (concentration not given with the values); in the data active means inhibition above about 52%
PrPC surface inh – inhibitors of human cell surface prion protein PrPC. P04156. TR-FRET read-out. inhibition, % at 13.8 µM. 370,000 tested, 0.43% active. AID 720596; in the data active means inhibition above about 24%
SSB-PriA inh – K. pneumoniae PriA-SSBct interaction inhibition. AlphaScreen SSBct-PriA binding, biotinylated peptide. inhibition, % at 33 µM. 430,000 tested, 0.6% active. AID 1272365; in the data active means inhibition mostly above about 37%, no sharp cut-off; inactive means mostly below about 20%
Numbers stand for hits; i = inactive; ? = inconclusive; nt = no result shown; + = active, no number.

SMILES	BJeLR lethal	RecA splice inh	PfHsp40 rescue	PrP UTR inh	PrPC surface inh	SSB-PriA inh
COCCNC(=O)Cc1c(C)c2c(cc(C)c3c(C)coc32)oc1=O	i	i	i	i	i	i
COc1ccc(CNC(=O)NCc2nnnn2-c2ccc(Cl)cc2)cc1OC	nt	nt	nt	nt	nt	i
CN1CCc2cc(C(CNC(=O)c3ccc([N+](=O)[O-])cc3Cl)N3CCCCC3)ccc21 (stereo not drawn)	nt	nt	nt	nt	nt	i
Nc1ccc2nc(N3CCOCC3)sc2c1	i	80	i	i	i	i
CCC(C)Sc1nnc(C)c2cnn(-c3ccccc3)c12 (stereo not drawn)	nt	nt	nt	nt	nt	i
O=C(Nc1c(C(=O)c2ccc3c(c2)OCCO3)oc2ccccc12)c1ccco1	nt	nt	nt	nt	nt	i
Cc1ccc(O)c(C2=NNC(O)(C(F)(F)F)C2)c1 (stereo not drawn)	i	i	38.9	i	i	i
CN1CCN(C(CNC(=O)C(=O)NCCC2=CCCCC2)c2ccc(F)cc2)CC1 (stereo not drawn)	nt	nt	nt	nt	nt	i
COc1ccccc1CNc1ncnc2c1cnn2-c1ccccc1	i	i	i	i	i	46
COC(=O)c1ccc2nc(-c3ccc4c(c3)OCO4)cn2c1	i	i	i	i	i	i
O=C(NNc1nc2cc3c(cc2s1)OCO3)c1ccccc1	i	i	i	i	i	i
CCc1ccc(-c2csc3[n+]2CCN3C(C)=O)cc1	i	i	93	i	i	i
CCCNC(=O)CSc1nc(-c2ccco2)cc(C(F)(F)F)c1C#N	nt	nt	nt	nt	nt	i
CN(C)c1nc(-c2ccc([N+](=O)[O-])cc2)[n+](Cc2ccc([N+](=O)[O-])cc2)s1	nt	nt	nt	nt	nt	i
COc1ccc(NC(=O)C(=O)NCCN2CCN(C(=O)c3cccs3)CC2)cc1	i	i	57.6	i	i	i
Cc1cc2cc(CNC(=S)Nc3ccc(OC(F)F)cc3)ccc2[nH]1	i	i	i	i	i	73
O=[N+]([O-])c1cc2c(cc1C=Nn1c(-c3ccccn3)n[nH]c1=S)OCO2	nt	nt	nt	nt	nt	98.8
CCOC(=O)CSC1=NC(=O)/C(=C\c2ccc(Cl)cc2)S1	i	i	40	i	i	i
NC(=O)c1ccnc2c(O)cccc12	nt	nt	i	i	i	41
O=S(=O)(Nc1cccc2ccccc12)c1ccc(Cl)cc1	nt	nt	nt	nt	nt	i
Cc1ccc(NC(=O)c2cccc(N3C(=O)C4C5C=CC(C5)C4C3=O)c2)cc1C (stereo not drawn)	i	i	i	i	i	i
COc1cccc2sc(=NC(=O)C3CCCN3S(=O)(=O)c3ccc(C)cc3)n(C)c12 (stereo not drawn)	nt	nt	nt	nt	nt	i
CCOc1cc2c3c(c1)C1(Nc4ccccc4S1)C(=O)N3C(C)(C)CC2C (stereo not drawn)	i	i	i	i	i	40
C=C1C(=O)C=C2CN(C(=O)c3ccccc3)[C@@](Cc3ccc(F)cc3)(C(=O)OC)[C@@H]12	107.4	i	i	i	nt	i
COC(=O)c1ccc(Oc2nc3c(c(=O)n(C)c(=O)n3C)n2CCC(C)C)cc1	i	i	i	i	i	i
SMILES	BJeLR lethal	RecA splice inh	PfHsp40 rescue	PrP UTR inh	PrPC surface inh	SSB-PriA inh
O=C(N/N=C/c1cccc2cccnc12)c1ccccc1	nt	nt	nt	nt	nt	+
CN(C)n1cccc1/C=C(\C#N)S(=O)(=O)c1ccc(Cl)cc1	i	i	49	i	i	i
CCOC(=O)c1sc(-c2ccc(Br)cc2)cc1N	i	i	i	i	i	i
COc1ccccc1NC(=O)Cn1cc(S(=O)(=O)N2CCOCC2)ccc1=O	nt	nt	nt	nt	nt	i
CCCN1CCCc2cc(CCNS(=O)(=O)c3ccc(CC)s3)ccc21	nt	nt	nt	nt	nt	60
CCOc1cc(C)c(Cl)cc1S(=O)(=O)NC1CC(C)(C)NC(C)(C)C1	i	i	i	i	i	i
O=c1cc(-c2ccccc2)[nH]n1-c1nc2ccccc2[nH]1	i	i	i	i	i	69
Cc1cccc(NCc2ccc(O)c3ncccc23)c1	i	i	i	i	i	46.6
O=c1oc2c(O)c(O)cc3c(=O)oc4c(O)c(O)cc1c4c23	nt	nt	152	i	nt	i
O=C(CC(=O)c1ccccc1)CS(=O)(=O)c1ccccc1	nt	nt	60	i	i	i
CCc1ccc2nc(Nc3nc(COC)cc(=O)[nH]3)nc(C)c2c1	i	i	i	i	i	i
Cc1ccccc1NCc1ccc(O)c2ncccc12	i	i	?	i	i	97.4
CCn1nc(C)c(S(=O)(=O)N2CCCC[C@H](c3ccc(OC)cc3)C2)c1C	nt	nt	nt	nt	nt	i
Cc1onc(-c2ccccc2Cl)c1C(=O)NCCn1c(C)cc2ccccc21	i	i	i	i	nt	87
N[C@@H](Cc1c[nH]c2ccccc12)c1nnc(SCc2ccccc2)o1	i	i	i	i	i	i
O=C(O)CN1C(=O)/C(=C\c2ccccc2OCc2ccc(Cl)cc2Cl)SC1=S	i	i	53	i	i	i
CCCNC(=S)N1CCN(c2nc(C)nc3sc4c(c23)CCCC4)CC1	i	i	32	i	i	i
COc1ccc(Cl)cc1S(=O)(=O)N1CC(Oc2cc(C)n(C)c(=O)c2)C1	nt	nt	nt	nt	nt	i
CN(C)S(=O)(=O)c1ccc(-c2nnc(NC(=O)CSc3ccc(F)cc3)o2)cc1	nt	nt	nt	nt	nt	i
COc1ccccc1C(CNC(=O)c1cnoc1C)OC (stereo not drawn)	nt	nt	nt	nt	nt	i
CC(=O)Nc1ccc(C)c([N+](=O)[O-])c1	i	i	i	i	i	i
COc1cc(C2C(C#N)=C(N)Oc3n[nH]c(-c4cccnc4)c32)ccc1OCC(N)=O (stereo not drawn)	i	46.3	i	i	i	i
O=S(=O)(Nc1ccccc1)c1ccc(Oc2ncc(C(F)(F)F)cc2Cl)cc1	i	i	282.2	i	i	i
C=CCc1c(C)nc2c(-c3ccccc3)cnn2c1NCCc1ccc(OC)c(OC)c1	nt	nt	nt	nt	nt	36
Cc1nn(-c2ccc(Nc3ccc(NS(=O)(=O)c4ccc5c(c4)OCCO5)cc3)nn2)c(C)c1C	nt	nt	nt	nt	nt	i
SMILES	BJeLR lethal	RecA splice inh	PfHsp40 rescue	PrP UTR inh	PrPC surface inh	SSB-PriA inh
CC1CCOC(=O)/C=C/C=C/C(=O)OC2CC3OC4C5OC5(C)C(O)CC4(COC(=O)C1O)C2(C)C31CO1 (stereo not drawn)	nt	nt	nt	nt	nt	i
COc1ccc(OC)c2sc(N(CCCN(C)C)C(=O)c3ccc(S(=O)(=O)N4CCc5ccccc5C4)cc3)nc12	89.1	i	nt	nt	nt	i
O=C(COc1ccccc1)N1CCC(c2nnc(-c3ccco3)s2)CC1	nt	nt	nt	nt	nt	i
Cc1csc(C(=O)NCc2nn(CCN3CCCC3)c(=O)c3ccccc23)c1	nt	nt	nt	nt	nt	45.0
CC1CC(C)CN(C(=O)C2CCC(CNc3c(N4CCCCC4)c(=O)c3=O)CC2)C1 (stereo not drawn)	i	i	53.1	i	i	i
CCOc1ccc(/C=C2\SC(=S)N(CCCC(=O)NCCCN3CCOCC3)C2=O)cc1	i	nt	i	81	i	i
Cn1c(=O)c(N)c2c3c(c(Br)ccc31)C(=O)c1ccccc1-2	i	i	i	i	i	42.2
Cc1cccc(C(=O)NNC(=O)C23CC4CC(CC(C4)C2)C3)c1O	i	i	i	i	i	i
S=c1nc(C2CC2)[nH]c2ccccc12	i	i	i	i	i	i
CCOC(=O)C1Nc2c(F)cc(C)cc2C2c3ccccc3CC12 (stereo not drawn)	i	45	i	i	i	i
O=S1(=O)N=C(NN=Cc2cccs2)c2ccccc21	nt	nt	nt	nt	nt	55
CC(C)C(C(=O)NCc1ccccc1)N(CC1CCCO1)C(=O)CNS(=O)(=O)c1ccccc1 (stereo not drawn)	i	i	i	i	i	i
COc1ccc2c(c1)C1=C(CC2)C(c2ccc(C)cc2)NC(=S)N1 (stereo not drawn)	i	i	i	i	i	i
Cc1nnc2ccc(-c3cccc(NS(=O)(=O)c4ccc5c(c4)OCCO5)c3)nn12	nt	nt	nt	nt	nt	i
